In all, about 48,000 compounds went through this assay and about 13,000 (27%) showed an effect of 50% or more. The list shows a part of the results.
system: Wolbachia pipientis; assay: Anti-Wolbachia Cell-Based Screen; format: functional; set-up: scale not given: in the data most compounds retested in dose-response had high values; details: 5 µM

SMILES	Percent Effect
COCCN1CCN(C(=O)c2ccccc2C(C)=O)[C@H]2CS(=O)(=O)C[C@H]21	-3.299%
NS(=O)(=O)CCN1CCN(c2cc(F)ccc2F)CC1	-4.797%
CCn1cc(CN(C)S(=O)(=O)N2CCCC2c2ccco2)cn1 (centres undefined)	-4.974%
CC(=O)N1CCc2ncc(CNC(=O)C3CCC3)n2CC1	106.1%
CC(NCCN1CCC(N(C)C)CC1)c1ccc(F)cc1N(C)C (centres undefined)	-1.854%
CN(CC1(CO)CC1)C(=O)C1CCC(=O)N(Cc2ccc(Cl)cc2)C1 (centres undefined)	-2.442%
CC1(C)CC(N(Cc2ccccc2)Cc2ncc[nH]2)CC(C)(C)N1.O=C(O)CC(O)(CC(=O)O)C(=O)O	109.1%
CCc1ccc(CNC(=O)c2ccc(N3CCOC3=O)cc2)s1	-4.456%
COc1cccc(CC(=O)NCc2cnc(C)nc2C2CCCN2C)c1 (centres undefined)	116.5%
Cn1cc(C(=O)Nc2ccc(CC(=O)NC3CC3)cc2)nn1	-0.7616%
Cc1cccc(CN2CCC(c3nnc(-c4scnc4C)o3)CC2)c1	109.5%
COc1ncnc(N)c1CNCC(C)Oc1ccccc1Cl (centres undefined)	-1.664%
Cc1nn(C)c(C)c1CN(C(=O)c1cc(Cl)c[nH]c1=O)C(C)C	-11.33%
COc1ccc(-c2noc(C3CCS(=O)(=O)C3)n2)cc1OC (centres undefined)	-2.853%
CC(NS(C)(=O)=O)C(=O)N(C)Cc1csc(-c2ccccc2)n1 (centres undefined)	-10.17%
COCCN1C[C@H]2CN(C(=O)c3ccno3)CCN2C1=O	3.514%
O=C(NC1CCCCC1)c1c(F)cccc1F	-11.27%

SMILES	Percent Effect
Cc1cc(C)nc(NC2CCc3nc(C)nn3C2)n1 (centres undefined)	12.23%
CC(=O)N1CCCC(c2nccnc2Nc2nc(C)cc(C)n2)C1 (centres undefined)	92.16%
O=C(O)[C@@]12CN(c3cnccn3)C[C@@H]1CN(C1CCCC1)C2	11.78%
N#Cc1cc(N2CCC(S(N)(=O)=O)CC2)c2ccccc2n1	-5.494%
O=S(=O)(NCCn1ccc(-c2cccs2)n1)C1CC1	1.599%
COCCCn1ccc(NC(=O)NCCCNc2ccccc2)n1	-2.159%
CCC(CO)NC(=O)c1cc(COc2ccc(OC)cc2Cl)[nH]n1 (centres undefined)	-12.2%
CCOCC(=O)N1Cc2cnc(-c3ccccc3)nc2C1	12.32%
O=C(Nc1ccccc1F)NC1(CO)CCOCC1	2.484%
Cc1[nH]c2c(F)cccc2c1CC(=O)NCCCc1csc(N)n1	-2.894%
CC1(C)Oc2ccc(NC(=O)c3ccc(=O)[nH]n3)cc2O1	-5.037%
CS(=O)(=O)N[C@@H]1CN(Cc2ccccc2)C[C@H]1O	118.1%
COc1ccc(-c2nc(CSC3CCCCNC3=O)co2)cc1 (centres undefined)	-25.49%
Cn1cc(C2CCCN2C(=O)c2cnc(-c3ccccn3)s2)cn1 (centres undefined)	99.88%
CC(=O)N1CC(=O)N(c2cnn(C)c2)CC12CCN(Cc1cccs1)C2.O=C(O)C(F)(F)F (centres undefined)	106.8%
CNc1ncc(CN(C)Cc2cc(O)c3cccc(Cl)c3n2)cn1	-16.65%
Cn1cc(C(=O)N2CCCC2c2ccc3c(c2)OCCO3)ccc1=O (centres undefined)	14.96%
